Assay outcomes: PubChem, National Center for Advancing Translational Sciences (NCATS)
RORgamma inh – inhibitors of mouse ROR gamma transcriptional activity; AID 2551; Potency, µM (series often up to 53.6 µM), most hits filed as inhibitors; 310,000 compounds, 5.4% hits; Drosophila S2 Gal4-RORgamma UAS-luciferase reporter, 20 h; P51450; further: nearly all actives have a fitted effect of over 60% in size
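Drosophila Schneider cells stably carrying a metallothionein-driven Gal4 DBD–ROR gamma fusion and a UAS-Photinus luciferase reporter were exposed to compound for 1 hr, then induced with copper sulfate (700 uM final) for 20 hr at ambient temperature before luminescence reading.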
Gal4-VP16 FLuc – inhibits Gal4-VP16 luciferase reporter, ROR gamma counter-screen; Drosophila S2 Gal4-VP16 UAS-luciferase, luminescence, 20 h; Potency, µM (titrated, usually from 53.6 µM), usual class: inhibitors; 310,000 compounds, 3.5% hits;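 further: Gal4-VP16 expression switched on by copper sulfate through the metallothionein promoter; nearly all actives have a fitted effect of over 50% in size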
PLK1 PBD inh – blocks phosphopeptide binding to human PLK1 polo-box domain | P53350 | Plk1 PBD binding of FITC phosphopeptide, fluorescence polarization | Potency, µM, most hits filed as inhibitors | 360,000 compounds, 2.8% hits | AID 720504; further: series mostly up to about 57 µM; nearly all actives have a fitted effect of over 65% in size
Sfp PPTase inh – inhibitors of Bacillus subtilis Sfp phosphopantetheinyl transferase | Q9F4F7 | Biochemical Sfp PPTase activity, qHTS | Potency, µM, actives largely listed as inhibitors | 310,000 compounds, 3.5% hits;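 further: the enzyme is Sfp with the accession as filed and its product quenches rhodamine fluorescence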
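Fluorescence-quenching assay: 15 nM Sfp-PPTase preincubated 15 min at room temperature with compound, then 5 uM rhodamine-CoA and 12.5 uM BHQ-2-labelled YbbR peptide added. Fluorescence (ex 525/em 598 nm) read at start and after 30 min; difference gives rate.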
ALDH1A1 inh – ALDH1A1 (human) enzyme inhibition; Potency, µM (highest dose often 75.3 µM), most hits filed as inhibitors; P00352; 220,000 compounds, 7.3% hits; Purified ALDH1A1, NADH fluorescence, propionaldehyde substrate; active means well fitted inhibition curve with a large enough effect, not every such curve was filed as active; inconclusive means small, poorly fitted or top-dose-only effect, or another doubt; inactive means no such curve, though single readings can be large or run the other way
Target sequence (P00352 whole entry, looked up): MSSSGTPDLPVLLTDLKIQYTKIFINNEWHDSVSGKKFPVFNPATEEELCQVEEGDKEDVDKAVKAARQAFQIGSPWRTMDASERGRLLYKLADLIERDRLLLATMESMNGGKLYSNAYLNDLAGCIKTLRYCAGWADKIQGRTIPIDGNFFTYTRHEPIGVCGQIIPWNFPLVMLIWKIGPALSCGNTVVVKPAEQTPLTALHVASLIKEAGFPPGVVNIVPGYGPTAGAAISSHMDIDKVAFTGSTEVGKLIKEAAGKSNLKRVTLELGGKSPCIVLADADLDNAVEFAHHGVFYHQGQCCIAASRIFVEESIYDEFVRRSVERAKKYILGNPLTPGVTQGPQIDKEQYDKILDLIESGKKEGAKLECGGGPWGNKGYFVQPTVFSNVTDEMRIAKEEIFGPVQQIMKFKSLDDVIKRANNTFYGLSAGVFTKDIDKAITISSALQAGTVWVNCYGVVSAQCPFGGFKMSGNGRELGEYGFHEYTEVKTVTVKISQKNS
Hits are given with their value; [ ] = remark or other dose. Most compounds without a hit are left out; they make up all but 12% or so of the library. Unless noted, the call rests on the fitted dose curve; in most records, active means well fitted curve in the direction sought with a large enough effect; inconclusive means small, poorly fitted or top-dose-only effect, or another doubt; inactive means no such curve, though single readings can be large; an effect the other way counts as inactive or inconclusive.

For COc1ccccc1NC(=O)C1=C(C)Nc2nnnn2C1c1cccc(C)c1 (stereo not given) the results were RORgamma inh inactive, Gal4-VP16 FLuc inactive, PLK1 PBD inh inactive, Sfp PPTase inh inactive and ALDH1A1 inh 14µM.
Screening O=C(O)c1ccn2c(C(=O)c3ccc(Cl)cc3)c(-c3ccccc3)cc2c1 returned RORgamma inh inactive, Gal4-VP16 FLuc inactive, PLK1 PBD inh 38µM and Sfp PPTase inh inactive.
For COc1ccccc1CCNC(=O)c1c(N)[nH]c(C(=O)c2ccccc2)c1-c1ccc(Br)cc1 the results were PLK1 PBD inh inactive.
For COc1ccc(N2CCN(C(=O)C(=O)c3cn(CC(=O)N4CCCC4)c4ccccc34)CC2)cc1 the results were PLK1 PBD inh inactive.
COc1ccc(N(C(=O)CNC(=O)c2ccco2)C(C(=O)NCC2CCCO2)c2ccccc2)cc1 (stereo not given) was read as RORgamma inh inactive, Gal4-VP16 FLuc inactive, PLK1 PBD inh inactive and Sfp PPTase inh inactive.
`CCC1CCCCN1C(=S)NC(=O)c1cc(S(=O)(=O)N2CCOCC2)ccc1C` (stereo not given) gave RORgamma inh 2.2µM, Gal4-VP16 FLuc 4µM, PLK1 PBD inh inactive and Sfp PPTase inh inactive.
For CC1Cc2ccccc2N1C(=O)CN1CCC(n2nnc3cc(C(F)(F)F)ccc32)CC1 (stereo not given) the results were RORgamma inh inactive, Gal4-VP16 FLuc 4µM, PLK1 PBD inh inconclusive, Sfp PPTase inh inactive and ALDH1A1 inh 11µM.
Screening Cn1cc(/C=N/NC(N)=S)c2ccccc21 returned RORgamma inh inconclusive, Gal4-VP16 FLuc 22.4µM, PLK1 PBD inh inactive and Sfp PPTase inh inactive.
Screening O=C(c1ccccc1)N1CCCCCC1 returned RORgamma inh inactive, Gal4-VP16 FLuc inactive, PLK1 PBD inh inactive, Sfp PPTase inh inactive and ALDH1A1 inh inactive.
For Clc1ccc(-c2ccc(/C=N/Nc3nncc(-c4ccccc4)n3)o2)cc1 the results were RORgamma inh 0.79µM, Gal4-VP16 FLuc 0.79µM, PLK1 PBD inh inactive, Sfp PPTase inh inactive and ALDH1A1 inh inactive.
`CN(C)C(=O)c1ccc(-c2nc(NCc3ccccc3)c3ccccc3n2)cc1` gave RORgamma inh inconclusive, Gal4-VP16 FLuc inactive, Sfp PPTase inh inactive and ALDH1A1 inh inactive.
For c1ccc(-c2nnc(-c3ccccc3)o2)cc1 the results were RORgamma inh inactive, Gal4-VP16 FLuc inactive, PLK1 PBD inh inactive, Sfp PPTase inh inactive and ALDH1A1 inh inactive.
O=C(O)c1nn2c(c1Br)NC(c1ccccc1)CC2C(F)(F)F (stereo not given) was read as RORgamma inh inactive, Gal4-VP16 FLuc inactive, PLK1 PBD inh inactive, Sfp PPTase inh inactive and ALDH1A1 inh inactive.
For CC(=O)Cn1nnc2sc3c(c2c1=O)CCC(C(C)(C)C)C3 (stereo not given) the results were RORgamma inh inactive, Gal4-VP16 FLuc inconclusive, PLK1 PBD inh inactive, Sfp PPTase inh inactive and ALDH1A1 inh inactive.
CCn1c(CCn2ccnc2C)n[nH]c1=S was read as RORgamma inh inactive, Gal4-VP16 FLuc inactive[0.365 µM], PLK1 PBD inh inactive, Sfp PPTase inh inactive and ALDH1A1 inh inactive.
`CSCC[C@H](N)C(=O)N[C@@H](CO)C(=O)N[C@@H](CCCN=C(N)N)C(=O)N1CCC[C@H]1C(=O)N[C@@H](C)C(=O)N[C@@H](CS)C(=O)N1CCC[C@H]1C(=O)N[C@@H](CC(N)=O)C(=O)N[C@@H](CC(=O)O)C(=O)N[C@@H](CCCCN)C(=O)N[C@@H](Cc1ccc(O)cc1)C(=O)N[C@@H](CCC(=O)O)C(=O)O` gave RORgamma inh inactive, Gal4-VP16 FLuc inactive and Sfp PPTase inh inactive.
`Clc1ccc(OCCCc2nc(-c3cccnc3)no2)c(Cl)c1` gave RORgamma inh inactive, Gal4-VP16 FLuc inactive, PLK1 PBD inh inactive, Sfp PPTase inh 31.6µM and ALDH1A1 inh inactive.
Screening O=C1CCCCc2sc(Br)c([N+](=O)[O-])c2N1 returned RORgamma inh 11µM, Gal4-VP16 FLuc inconclusive, PLK1 PBD inh inactive and Sfp PPTase inh inactive.
CCOC(=O)Cc1cc(=O)n2[nH]cc(-c3ccc(Cl)cc3)c2n1 was read as RORgamma inh 11µM, Gal4-VP16 FLuc inconclusive, PLK1 PBD inh inactive, Sfp PPTase inh inactive and ALDH1A1 inh inconclusive.
O=C(NC(=S)NCc1cccnc1)c1cc2ccccc2o1 was read as RORgamma inh 12.6µM, Gal4-VP16 FLuc inactive, PLK1 PBD inh inactive, Sfp PPTase inh inconclusive and ALDH1A1 inh inconclusive.
COc1ccccc1N1CCN(C(=O)c2ccc3c(c2)NC(=O)C(CSCc2ccccc2C)N3)CC1 (stereo not given) was read as RORgamma inh inactive, Gal4-VP16 FLuc inactive and Sfp PPTase inh 50.1µM.
O=C1CSC(=Nc2ccc(Cl)cc2)N1Cc1ccco1 was read as RORgamma inh inactive, Gal4-VP16 FLuc inactive, PLK1 PBD inh inactive and Sfp PPTase inh inconclusive.
For O=C1NC[C@H](CCCCN2CCN(CC3CCCCC3)C(=O)C2=O)N(CCc2ccccc2)C1=O the results were PLK1 PBD inh inactive.
`COc1ccc(CC(=O)Nc2cc(C)ccn2)cc1` gave RORgamma inh inconclusive, Gal4-VP16 FLuc inconclusive, PLK1 PBD inh inactive, Sfp PPTase inh inactive and ALDH1A1 inh inconclusive.
COc1ccc(/C(O)=C2\C(=O)C(=O)N(CCN(C)C)C2c2cc(OC)c(OC)c(OC)c2)c(C)c1 (stereo not given) was read as RORgamma inh inactive, Gal4-VP16 FLuc inactive, PLK1 PBD inh inactive, Sfp PPTase inh inactive and ALDH1A1 inh 28.2µM.
Screening CCOC(=O)c1c(NC(=O)COC)sc(C)c1C returned RORgamma inh inactive, Gal4-VP16 FLuc inactive, PLK1 PBD inh inactive, Sfp PPTase inh inactive and ALDH1A1 inh inactive.
For CCCCNC(=S)N(C)/N=C/c1ccc(F)cc1 the results were RORgamma inh 11.2µM, Gal4-VP16 FLuc inconclusive, PLK1 PBD inh inactive, Sfp PPTase inh inconclusive and ALDH1A1 inh inactive.
For O=C(Nc1ccc(F)c(Cl)c1)c1cccnc1 the results were RORgamma inh inactive, Gal4-VP16 FLuc inactive, PLK1 PBD inh 21µM and Sfp PPTase inh inactive.
For COC(=O)CCCn1cc(CN2CC(N3CCCC3)CS2(=O)=O)nn1 (stereo not given) the results were PLK1 PBD inh inactive.
`Cc1nc2ccccc2c2oc(C(=O)N3CCN(C(=O)c4ccco4)CC3)cc12` gave RORgamma inh inactive, Gal4-VP16 FLuc inconclusive, PLK1 PBD inh inactive, Sfp PPTase inh 71µM and ALDH1A1 inh inconclusive.
For C=CCSc1nc2sc3c(c2c(=O)n1CC=C)CCc1ccccc1-3 the results were RORgamma inh inactive[10 µM], Gal4-VP16 FLuc inactive, PLK1 PBD inh inactive, Sfp PPTase inh 44.7µM and ALDH1A1 inh inactive.
Screening N#Cc1cc2cc3c(cc2nc1Cl)OCCO3 returned PLK1 PBD inh inactive.
Screening C[C@@H]1CN([C@H](C)CO)C(=O)CCCn2cc(nn2)CO[C@H]1CN(C)S(=O)(=O)c1ccc2ccccc2c1 returned PLK1 PBD inh inactive.
